Assay results taken from PubChem BioAssay (NCATS).
The source made the active and inactive calls. Calls follow the shape of the dose curve; as a rule, active = well fitted curve in the direction sought with a large enough effect; inconclusive = small, poorly fitted or top-dose-only effect, or another doubt; inactive = no such curve, though single readings can be large or run the other way.

These molecules were tested against Guanine nucleotide-binding protein G(i) subunit alpha-1 (Homo sapiens) (UniProt P63096) (assay: qHTS Assay for Inhibitors of RGS12 GoLoco Motif Activity (Green Fluorophore) (AID 879;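 also: 0% = labeled peptide with Gαi1 and full inhibition = labeled peptide alone without protein; negative values mean loss of peptide binding seen as reduced polarization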)). Details: Galphai1/FITC-RGS12 GoLoco peptide, fluorescence polarization; series mostly up to 57.1 µM; activity, negative = inhibition: at the top concentration.
Guanine nucleotide-binding protein G(i) subunit alpha-1 (Homo sapiens), sequence (P63096 whole entry, looked up): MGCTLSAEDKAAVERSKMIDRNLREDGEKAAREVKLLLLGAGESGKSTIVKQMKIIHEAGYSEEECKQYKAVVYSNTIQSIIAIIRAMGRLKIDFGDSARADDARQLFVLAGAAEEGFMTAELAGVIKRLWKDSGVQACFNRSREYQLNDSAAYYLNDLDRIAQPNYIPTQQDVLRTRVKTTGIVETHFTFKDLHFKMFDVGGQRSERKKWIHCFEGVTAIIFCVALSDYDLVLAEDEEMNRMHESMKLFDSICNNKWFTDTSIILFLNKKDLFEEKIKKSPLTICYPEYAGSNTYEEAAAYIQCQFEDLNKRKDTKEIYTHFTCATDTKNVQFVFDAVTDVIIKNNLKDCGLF
Text: Assay Overview: NIH Molecular Libraries Screening Centers Network [MLSCN] NIH Chemical Genomics Center [NCGC] MLSCN Grant: NS053754-01 Assay Provider: Siderovski, David P, University of North Carolina at Chapel Hill G-protein-coupled receptors (GPCRs) are major targets for drug discovery. The regulator of G-protein signaling (RGS)-protein family has important roles in GPCR signal transduction. RGS proteins contain a conserved RGS-box, which is often accompanied by other signaling regulatory elements. RGS proteins accelerate the deactivation of G proteins to reduce GPCR signaling; however, some also have an effector function and transmit signals. Combining GPCR agonists with RGS inhibitors should potentiate responses, and could markedly increase the agonist's regional specificity. The diversity of RGS proteins with highly localized and dynamically regulated distributions in brain makes them attractive targets for pharmacotherapy of central nervous system disorders. […] A complex of Gai1 and fluorescently labeled G-alpha-binding peptide (the "GoLoco motif") derived from RGS12 is incubated with library members. Inhibitors of the binding are detected by a decrease in the fluorescence polarization (FP) of the fluorophore. Protein was supplied by Prof. David Siderovski, University of North Carolina at Chapel Hill.
Assay Protocol: Reagents/Controls: Assay Buffer: 10 mM Tris-HCl, 150 mM NaCl, 0.1 mM GDP (prepared fresh), and 0.05% NP40 at pH 7.5. […] 10 nM FITC labeled peptide/50 nM protein in columns 1, 2, 5 - 48. Titration of unlabeled peptide control ([H][…][NH2], custom synthesized and HPLC-purified by Tufts University Core Facility) from 10 mM, then 1:2 dilution, 16-point in duplicate, pin-transferred to column 2, rows 1 to 32. Column 1 is neutral. FITC-labeled RGS12-GoLoco peptide was custom-synthesized and HPLC-purified by Michael Berne of Tufts University Assay Steps. Four uL of reagents were dispensed to 1536-well Greiner black solid-bottom plates. Compounds and controls (23 nL) were transferred via Kalypsys PinTool. The plates were incubated for 10 min at room temperature, and then read on ViewLux (Perkin-Elmer) High-throughput CCD imager using FITC polarization filter sets for the fluorescein-labeled decapeptide probe.During dispense, reagent bottles were kept submerged into 4 deg C water bath and all liquid lines were covered with aluminum foil to minimize probe and protein degradation. All screening operations were performed on a Kalypsys robotic system (Kalypsys, Inc., San Diego, CA) containing one RX-130 and two RX-90 anthropomorphic robotic arms.

| SMILES | activity, negative = inhibition | outcome |
| --- | --- | --- |
| CC(C)c1ccc2c(c1)c(SC(C)(C)C)c(CC(C)(C)C(=O)O)n2Cc1ccc(Cl)cc1 | -18.9% (inactive) | – |
| CCN(CC)C(=S)SSC(=S)N(CC)CC | -25% (inactive) | – |
| Cc1cccc(C#Cc2ccccc2)n1 | -12.5% (inactive) | – |
| O=C1NC(=O)C(c2ccccc2[N+](=O)[O-])=C1Nc1ccc(O)c(Cl)c1 | -3.71% (inactive) | – |
| CC1(C)C(=O)N(CCN2CCC(C(=O)c3ccc(F)cc3)CC2)c2ccccc21 | -8.52% (inactive) | – |
| NCCCCNCCCN | 11.5% (inactive) | – |
| O=c1c(O)c(-c2cc(O)c(O)c(O)c2)oc2cc(O)cc(O)c12 | 49.9% (inactive) | – |
| CC1(C)NC(=O)N(c2ccc([N+](=O)[O-])c(C(F)(F)F)c2)C1=O | -17.3% (inactive) | – |
| Cc1cc(O)c2c(c1)C(=O)c1cc(O)cc(O)c1C2=O | 9.14% (inactive) | – |
| Oc1ccc(-c2nc(-c3ccc(F)cc3)c(-c3ccncc3)[nH]2)cc1 | 0.493% (inactive) | – |
| O=C(O)c1cccnc1Nc1cccc(C(F)(F)F)c1 | -22.5% (inactive) | – |
| Cc1c(OCC(F)(F)F)ccnc1CS(=O)c1nc2ccccc2[nH]1 (stereo not given) | -24.8% (inactive) | – |
| NC(=NCc1ccccc1)NC(=O)c1nc(Cl)c(N)nc1N | 7.83% (inactive) | – |
| COc1ccc2cc([C@H](C)C(=O)O)ccc2c1 | 7.63% (inactive) | – |
| Cc1nc2n(c(=O)c1CCN1CCC(c3noc4cc(F)ccc34)CC1)CCCC2 | -17.7% (inactive) | – |
| Nc1nc(OCc2ccccc2)c2[nH]cnc2n1 | 3.04% (inactive) | – |
| O=C(CCc1ccc(O)cc1)c1c(O)cc(O)cc1O | 3.11% (inactive) | – |
| COc1ccccc1N1CCN(CCN(C(=O)C2CCCCC2)c2ccccn2)CC1 | -6.6% (inactive) | – |
| O=Nc1c(-c2c(O)[nH]c3cc(Br)ccc23)[nH]c2ccccc12 | 11.6% (inactive) | – |
| NNc1nncc2ccccc12 | 8.85% (inactive) | – |
| CNC[C@H](O)c1ccc(O)c(O)c1 | – | inactive |
| O=c1c(O)c(-c2ccc(O)cc2O)oc2cc(O)cc(O)c12 | 15.6% (inactive) | – |
| C[C@H](Cc1ccc(O)c(O)c1)[C@@H](C)Cc1ccc(O)c(O)c1 | -9.8% (inactive) | – |
| O=c1ccc2ccc(O)c(O)c2o1 | -15.5% (inactive) | – |
| O=c1cc(N2CCOCC2)oc2c(-c3ccccc3)cccc12 | -4.11% (inactive) | – |
